From PubChem
Ecoli rRNA inh: inhibitors of bacterial rRNA selective over humanized ribosomes; E. coli WT GFP vs humanized-ribosome RFP mutants, fluorescence, 24 h; hits give low values; DMSO median 0, no signal -100; GFP signal change (wild-type ribosome), % (no concentration beside the values); 1.6% of 350,000 active;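 active = significant combined selectivity score with lowered wild-type GFP, culture density cut under 30%, mutant RFP and density less affected; inactive = any of these conditions unmet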
esBAF inh: SWI/SNF esBAF complex inhibition. mouse ES cells, Bmi1-luciferase knock-in reporter, 24 h; 100% = twice the neutral-well signal. reporter increase, % at 12.5 µM. 2% of 350,000 active. AID 602393; in the data active = activation above about 40%;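 also: 0% = median of the plate's neutral control wells and 100% = double that signal; a rise in the Bmi1 reporter signal indicates esBAF inhibition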
AF4-AF9 inh: blocks AF4 peptide binding to human AF9; AlphaScreen, biotin-AF4 peptide binding to FLAG-AF9; inhibition, % at 10 µM; 0.47% of 350,000 active; AID 651704;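 active = every replicate reaching a set inhibition limit, whatever the replicate mean, cut at about 25% in these data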;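 also: 0% = plate neutral control median and 100% = total signal loss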
Target sequence (P42568 whole entry, looked up): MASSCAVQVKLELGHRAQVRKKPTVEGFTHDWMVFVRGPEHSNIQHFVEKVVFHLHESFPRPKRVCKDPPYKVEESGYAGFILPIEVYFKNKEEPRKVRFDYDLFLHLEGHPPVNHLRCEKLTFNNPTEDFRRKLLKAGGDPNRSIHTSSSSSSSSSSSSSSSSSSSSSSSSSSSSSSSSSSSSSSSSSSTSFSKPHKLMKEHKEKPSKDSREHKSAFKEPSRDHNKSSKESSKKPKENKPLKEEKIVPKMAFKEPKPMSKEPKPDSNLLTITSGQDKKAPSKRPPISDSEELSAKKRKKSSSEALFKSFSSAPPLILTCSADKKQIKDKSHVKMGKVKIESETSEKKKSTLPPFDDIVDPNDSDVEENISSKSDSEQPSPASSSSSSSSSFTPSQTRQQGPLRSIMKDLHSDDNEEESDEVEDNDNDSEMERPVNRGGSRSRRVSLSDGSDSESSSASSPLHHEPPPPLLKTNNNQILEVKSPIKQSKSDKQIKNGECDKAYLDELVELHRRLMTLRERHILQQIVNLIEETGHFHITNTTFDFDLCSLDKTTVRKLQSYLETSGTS
MITF act: activators of MITF-driven TRPM1 promoter activity in SK-MEL-5 cells | SK-MEL-5 TRPM1-promoter luciferase, 24 h; % of positive control, neutral wells = 0 | activation, % at 12.5 µM | 0.75% of 300,000 active;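 active = mean activation of at least 80% with every replicate also reaching 80%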;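 also: 0% = neutral control wells and 100% = parthenolide positive control wells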
Wnt bcat act: activators of Wnt/beta-catenin signaling; Wnt/beta-catenin reporter cell assay, activator, plate reader; activation, % at 9.35 µM; 1.2% of 300,000 active; AID 743398; in the data active = activation above about 30%, passing the limit was not always enough;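 also: 0% = neutral control wells and 100% = positive control wells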
* marks the source's active call; other numbers are inactive results; x = no result shown; ! = a repeat was not active. In the library only some 3.7% were active in any assay of this set; here they are far more common.

SMILES | Ecoli rRNA inh | esBAF inh | AF4-AF9 inh | MITF act | Wnt bcat act
Cc1cccc(NC(=O)CN2C(=O)NC(C)(c3ccc4c(c3)OCO4)C2=O)c1 (stereo not drawn) | x | x | x | x | -5
CS(=O)(=O)c1cccc(C(=O)Nc2cccc(-c3nc4ccccc4[nH]3)c2)c1 | -19* | 13 | -4 | -1 | 1
CC(C)CC(=O)Nc1ccc2oc(-c3ccncc3)nc2c1 | x | 67* | 2 | 69 | 16
CN(C(=O)c1ccc(Cl)c(S(=O)(=O)N2CCOCC2)c1)c1ccccc1C(=O)O | 8 | x | 2 | 4 | 1
Cc1ccc(NC(=O)c2nnn(CC(=O)Nc3ccc4c(c3)OCO4)c2N)cc1C | -1 | 18 | 1 | 6 | 2
C=CCSc1n[nH]c(-c2ccccc2)n1 | x | 53* | x | 71 | x
NNC(=O)c1cc2ccccc2[nH]1 | -5 | x | 0 | -4 | 0
CCC(=O)c1ccc(OCc2ccc(C(=O)OC)cc2)cc1 | 12 | 60* | 2 | -4 | -3
CN1CCN(CCCn2cnc3c(=O)oc4ccccc4c32)CC1 | x | -15 | x | x | -1
O=[N+]([O-])c1ccc(-c2cn3c(n2)SCC3)cc1 | 7 | 60* | -2 | x | -3
CCCOc1ccc(C(=O)NNC(=S)NC(=O)c2ccco2)cc1 | -48* | -67 | -3 | -19 | -3
COc1cc(NC(=O)C/C(C)=N/NC(=O)C(=O)NC2CCCCC2)c(OC)cc1Cl | 2 | x | -1 | -11 | -1
COC(=O)C1C(=O)c2c([nH]c(C(=O)OC3CCCCCC3)c2C)CC1C (stereo not drawn) | -1 | 11 | 0 | 87* | 16
N#Cc1c(NC(=S)NC(=O)c2ccccc2)sc2c1CCC2 | x | 49* | -1 | 41 | 10
COc1ccc(S(=O)(=O)Nc2ccccc2C(=O)NCc2cccnc2)cc1C | -3 | -4 | 4 | 5 | -2
COc1cccc(OC)c1C(=O)NNC(=O)c1cccnc1 | 9 | x | 35* | x | 1
O=C(Nc1ccc2oc(-c3ccncc3)nc2c1)c1ccccc1F | x | 39 | x | 40 | x
CC(Sc1nc2ccccc2c(=O)n1C)C(=O)Nc1ccc2c(c1)OCCO2 (stereo not drawn) | 1 | -12 | 1 | -19 | -5
C[C@H]1CN([C@@H](C)CO)C(=O)Cc2cc(NS(=O)(=O)c3ccc(F)cc3)ccc2O[C@H]1CN(C)C | 1 | -8 | -5 | x | x
CCOc1ccc(NC(=O)c2ccccc2OC)cc1 | x | 22 | x | 12 | 46*
Cc1cccc(NCc2nc3ccccc3n2C)c1 | x | 61* | x | 37 | x
O=C(CCNC(=O)c1ccco1)Nc1nc(-c2ccccc2)cs1 | -30 | 53* | 3 | x | 19
COCCCNc1nc(N)c([N+](=O)[O-])c(N2CCCCCC2)n1 | -6 | -4 | 4 | -3 | -4
COC(=O)[C@H]1C[C@@H]1[C@H](N)c1ccccc1 | 4 | -2 | 1 | 11 | -3
Cc1cc(NC(=O)c2ccc3[nH]c(C)c(C)c3c2)ccn1 | -18 | 40 | -6 | 16 | 3
SMILES | Ecoli rRNA inh | esBAF inh | AF4-AF9 inh | MITF act | Wnt bcat act
CC(C)(O)c1cn([C@H]2C[C@@H]3O[C@@H](CO)CC[C@@H]3O[C@@H]2CCc2ccc(-c3cccnc3)cc2)nn1 | x | x | -5 | x | x
CCCc1nnc(NC(=O)c2cccc(OC)c2)s1 | -1 | 36 | -2 | 86* | 18
O=C(Nc1ccc2c(c1)Cc1ccccc1-2)c1ccc(Br)o1 | x | 51* | x | 59 | 18
C=CCc1cccc(/C=N/NC(=O)C(C)Nc2ccc(C)cc2)c1O (stereo not drawn) | -32* | -13 | -2 | -24 | -3
COc1ccc(NC(=S)NCc2cccnc2)cc1 | -4 | x | -8 | -4 | 1
CCc1ccc(C2C3=C(CC(C)(C)CC3=O)OC3=C2C(=O)CC(C)(C)C3)cc1 | 11 | -3 | 0 | 4 | -11
Cc1ccsc1C(=O)OCC(=O)Nc1ccc(Cl)cn1 | -23* | 23 | 0 | 50 | 0
O=C(c1cc(COc2ccc3ncccc3c2)on1)N1CCCCCC1 | x | x | -3 | -12 | 6
C[C@@H]1CN([C@H](C)CO)C(=O)c2cc(N(C)C)ccc2O[C@@H]1CN(C)Cc1ccc(Cl)c(Cl)c1 | -6 | -1 | 28* | x | x
CC/C(=C\c1ccc(N(C)C)cc1)c1ccncc1 | -55 | x | 28* | 32 | 4
O=C(NC(c1ccccc1)c1ccccc1)c1ccc(S(=O)(=O)C(F)F)cc1 | x | -6 | x | -3 | -3
Cc1nn2c(C(F)(F)F)c3c(nc2c1-c1ccccc1)CCC3 | x | x | x | -4 | -4
O=C(C=C1CCN(c2ncc(C(F)(F)F)cc2Cl)CC1)NNC(=O)Nc1ccccc1 | x | 7 | x | x | 5
COc1ccc(Cl)cc1C(=O)Nc1ccc2c(c1)OCO2 | x | 51* | x | x | x
Cc1ccc(S(=O)(=O)/N=C(/Nc2ccc(F)cc2F)c2ccccc2)cc1 | -5 | 1 | -3 | -1 | 0
CCc1ccc(CNCCNC(=O)c2ccco2)cc1 | 1 | 36 | -2 | -7 | 42*
CCCCSc1nc(C(=O)O)cc(=O)[nH]1 | 10 | -1 | -55 | -8 | 38*
CC[C@@]1(C(=O)OC)N[C@H](CN(C)C(=O)Nc2ccc(C(F)(F)F)cc2)[C@@H]2C(=O)N(C)C(=O)[C@@H]21 | 7 | -7 | -5 | 8 | 1
CC1CCN(C(=O)c2cc(-c3ccccc3O)on2)CC1 | 7 | 35 | -13 | 104* | 63*
O=C(NC12CC3CC(CC(C3)C1)C2)c1cccc([N+](=O)[O-])c1 | 0 | -5 | 4 | -8 | -1
CCNC(=O)C[C@H]1CC[C@H]2[C@@H](COc3ccc(NS(=O)(=O)c4ccccc4C)cc3C(=O)N2C)O1 | -2 | -8 | -1 | x | x
Cc1cc2sc(NC(=O)c3ccco3)nc2cc1Cl | -1 | 9 | 3 | x | 30*
O=C(O)c1ccc(N2C(=O)C3C4c5ccccc5C(Br)(c5ccccc54)C3C2=O)cc1 (stereo not drawn) | -36* | x | 0 | 0 | -2
Cc1ccc(N2C(=O)c3ccccc3C2=O)cc1C | x | 35 | -5 | 27 | -1
Fc1ccc(OCc2cc(-c3ccccc3)no2)cc1 | -4 | 57* | -2 | 100* | 30
Cc1ccc(S(=O)(=O)NC2=C(N3CCN(Cc4ccccc4)CC3)C(=O)c3ccccc3C2=O)cc1 | -9 | x | 35* | -39 | x
COCOc1cccc(CN2CCC2(C)C(=O)Nc2ccc3c(c2)OCO3)c1 (stereo not drawn) | -33 | -5 | 2 | x | -1
COC(=O)CN(c1c(C)cccc1C)S(C)(=O)=O | x | -1 | x | -6 | x
